Paper PMC8384837, “Expanding the binding specificity for RNA recognition by a PUF domain”
Where a chain is given by its changes, count along the chain named.

Legend:
Assay in all cases: yeast three-hybrid, YBZ-1, SC-Leu-His + 0.5 mM 3-AT, 4 days
Conditions in all cases: tags: N-Gal4 AD-HA kept; label: inside an RPR1-promoter hybrid RNA with tandem MS2 sites; ssRNA
PUM1 PUF domain R6-IWL = target: T1, PUM1 PUF domain R6-IWL (Homo sapiens, UniProt Q14671 828-1176, N1043I;Y1044W;Q1047L)
T1 sequence: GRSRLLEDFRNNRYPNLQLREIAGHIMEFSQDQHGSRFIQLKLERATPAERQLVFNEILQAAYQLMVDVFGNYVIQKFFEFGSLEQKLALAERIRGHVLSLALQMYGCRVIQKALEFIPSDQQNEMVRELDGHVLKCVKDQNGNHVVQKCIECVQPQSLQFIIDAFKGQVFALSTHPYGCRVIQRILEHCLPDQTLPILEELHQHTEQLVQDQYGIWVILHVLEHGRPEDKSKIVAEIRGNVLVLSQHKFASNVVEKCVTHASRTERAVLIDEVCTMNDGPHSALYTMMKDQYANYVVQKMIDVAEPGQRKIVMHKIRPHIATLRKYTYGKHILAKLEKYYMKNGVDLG
In short: (§1)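 Pumilio-1 PUF domain libraries, randomized (NNK) at the three base-contacting residues of each repeat, were co-expressed with matching RNA elements from a centromeric plasmid in strain YBZ-1 (LexA–MS2 coat fusion, HIS3 reporter). Transformants were plated on SC-Leu (input) and SC-Leu-His + 0.5 mM 3-AT (selection) for four days, and repeat regions were PCR-amplified and Illumina-sequenced. The interaction score is the log2 change in variant frequency from input to selection, with pseudocount 1 where absent.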

PUM1 PUF domain R6-HHR = target: T2, PUM1 PUF domain R6-HHR (Homo sapiens, UniProt Q14671 828-1176, N1043H;Y1044H;Q1047R)
T2 sequence: T1 sequence with I216H, W217H, L220R
In short: as §1

PUM1 PUF domain R3-VFY = PUM1 PUF domain R3-VFY (Homo sapiens, UniProt Q14671 828-1176, C935V;R936F;Q939Y)
In short: as §1

PUM1 PUF domain R4-EPS = PUM1 PUF domain R4-EPS (Homo sapiens, UniProt Q14671 828-1176, N971E;H972P;Q975S)
In short: as §1

PUM1 PUF domain R4-GHF = PUM1 PUF domain R4-GHF (Homo sapiens, UniProt Q14671 828-1176, N971G;Q975F)
In short: as §1

PUM1 PUF domain R8-HWV = PUM1 PUF domain R8-HWV (Homo sapiens, UniProt Q14671 828-1176, N1122H;Y1123W;Q1126V)
In short: as §1

PUM1 PUF domain R1-QWK = PUM1 PUF domain R1-QWK (Homo sapiens, UniProt Q14671 828-1176, S863Q;R864W;Q867K)
In short: as §1

PUM1 PUF domain R1-RRA = PUM1 PUF domain R1-RRA (Homo sapiens, UniProt Q14671 828-1176, S863R;Q867A)
In short: as §1

PUM1 PUF domain R5-RCV = PUM1 PUF domain R5-RCV (Homo sapiens, UniProt Q14671 828-1176, C1007R;R1008C;Q1011V)
In short: as §1

PUM1 PUF domain R5-RMG = PUM1 PUF domain R5-RMG (Homo sapiens, UniProt Q14671 828-1176, C1007R;R1008M;Q1011G)
In short: as §1

PUM1 PUF domain R3-RRS = PUM1 PUF domain R3-RRS (Homo sapiens, UniProt Q14671 828-1176, C935R;Q939S)
In short: as §1

PUM1 PUF domain R5-EAC = PUM1 PUF domain R5-EAC (Homo sapiens, UniProt Q14671 828-1176, C1007E;R1008A;Q1011C)
In short: as §1

PUM1 PUF domain R4-CNA = PUM1 PUF domain R4-CNA (Homo sapiens, UniProt Q14671 828-1176, N971C;H972N;Q975A)
In short: as §1

Sequence: GGCUAGAACUAGUGGAUCCCCCGGCGCCCGGCGGCUCGAGCCCGGGUAAGUGUAAAUAGUCUGCAUGCCGCCGGGCGCCAUGCCUGCAGGUCGACUCUAGAAAACAUG
- binding signal (PUM1 PUF domain R6-IWL): 3.09 log2 enrichment (interaction score)
- binding signal (PUM1 PUF domain R6-HHR): 5.44 log2 enrichment (interaction score)
- binding signal (PUM1 PUF domain R3-VFY): 6.12 log2 enrichment (interaction score)
- binding signal (PUM1 PUF domain R4-EPS): 3.28 log2 enrichment (interaction score)
- binding signal (PUM1 PUF domain R4-GHF): 4.42 log2 enrichment (interaction score)
- binding signal (PUM1 PUF domain R8-HWV): 3.05 log2 enrichment (interaction score)

Sequence: GGCUAGAACUAGUGGAUCCCCCGGCGCCCGGCGGCUCGAGCCCGGGUAAGUGUAAAUCGUCUGCAUGCCGCCGGGCGCCAUGCCUGCAGGUCGACUCUAGAAAACAUG
- binding signal (PUM1 PUF domain R1-QWK): 5.98 log2 enrichment (interaction score)
- binding signal (PUM1 PUF domain R1-RRA): 2.68 log2 enrichment (interaction score)

Sequence: GGCUAGAACUAGUGGAUCCCCCGGCGCCCGGCGGCUCGAGCCCGGGUAAGUGUCAAUAGUCUGCAUGCCGCCGGGCGCCAUGCCUGCAGGUCGACUCUAGAAAACAUG
- binding signal (PUM1 PUF domain R5-RCV): 2.81 log2 enrichment (interaction score)
- binding signal (PUM1 PUF domain R5-RMG): 2.42 log2 enrichment (interaction score)

Sequence: GGCUAGAACUAGUGGAUCCCCCGGCGCCCGGCGGCUCGAGCCCGGGUAAGUGUAAUUAGUCUGCAUGCCGCCGGGCGCCAUGCCUGCAGGUCGACUCUAGAAAACAUG
- binding signal (PUM1 PUF domain R3-RRS): 3.9 log2 enrichment (interaction score)
- binding signal (PUM1 PUF domain R3-VFY): 5.89 log2 enrichment (interaction score)

Sequence: GGCUAGAACUAGUGGAUCCCCCGGCGCCCGGCGGCUCGAGCCCGGGUAAGUGUGAAUAGUCUGCAUGCCGCCGGGCGCCAUGCCUGCAGGUCGACUCUAGAAAACAUG
- binding signal (PUM1 PUF domain R5-EAC): 3.49 log2 enrichment (interaction score)

Sequence: GGCUAGAACUAGUGGAUCCCCCGGCGCCCGGCGGCUCGAGCCCGGGUAAGUGUAAAUUGUCUGCAUGCCGCCGGGCGCCAUGCCUGCAGGUCGACUCUAGAAAACAUG
- binding signal (PUM1 PUF domain R1-RRA): 1.49 log2 enrichment (interaction score)

Sequence: GGCUAGAACUAGUGGAUCCCCCGGCGCCCGGCGGCUCGAGCCCGGGUAAGUGUACAUAGUCUGCAUGCCGCCGGGCGCCAUGCCUGCAGGUCGACUCUAGAAAACAUG
- binding signal (PUM1 PUF domain R4-CNA): 2.26 log2 enrichment (interaction score)

Sequence: GGCUAGAACUAGUGGAUCCCCCGGCGCCCGGCGGCUCGAGCCCGGGUAAGUGUAUAUAGUCUGCAUGCCGCCGGGCGCCAUGCCUGCAGGUCGACUCUAGAAAACAUG
- binding signal (PUM1 PUF domain R4-CNA): 1.78 log2 enrichment (interaction score)

Sequence: GGCUAGAACUAGUGGAUCCCCCGGCGCCCGGCGGCUCGAGCCCGGGUAAGCGUAAAUAGUCUGCAUGCCGCCGGGCGCCAUGCCUGCAGGUCGACUCUAGAAAACAUG
- binding signal (PUM1 PUF domain R8-HWV): 4.26 log2 enrichment (interaction score)
